Assay outcomes as filed in PubChem BioAssay.
PrPC surface inh = cell surface PrPC inhibition, primary TR-FRET screen; TR-FRET read-out; inhibition, % at 13.8 µM; hit rate 0.43% among 370,000; AID 720596; in the data active = inhibition above about 24%; also: 0% = median of the test wells and 100% = reference compound wells
PfHsp40 yeast = compounds rescuing yeast from Plasmodium falciparum HSP40 toxicity; S. cerevisiae expressing PfHsp40, growth rescue, ATP luminescence; growth rescue, % at 12.5 µM; hit rate 0.68% among 340,000; in the data active = growth rescue above about 28%, passing the limit was not always enough;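 also: yeast W303a lacking pdr1 and pdr3 grown in galactose medium; growth measured after three days at 30 °C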
RecA intein inh = blocks M. tuberculosis RecA intein splicing; cell-free RecA intein splicing, fluorescence; inhibition, % (test concentration not listed); hit rate 0.75% among 290,000; AID 2221; in the data active = inhibition above about 30%;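 also: 0% = vehicle wells and 100% = reference inhibitor control wells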
Target sequence (P9WHJ3 whole entry, looked up): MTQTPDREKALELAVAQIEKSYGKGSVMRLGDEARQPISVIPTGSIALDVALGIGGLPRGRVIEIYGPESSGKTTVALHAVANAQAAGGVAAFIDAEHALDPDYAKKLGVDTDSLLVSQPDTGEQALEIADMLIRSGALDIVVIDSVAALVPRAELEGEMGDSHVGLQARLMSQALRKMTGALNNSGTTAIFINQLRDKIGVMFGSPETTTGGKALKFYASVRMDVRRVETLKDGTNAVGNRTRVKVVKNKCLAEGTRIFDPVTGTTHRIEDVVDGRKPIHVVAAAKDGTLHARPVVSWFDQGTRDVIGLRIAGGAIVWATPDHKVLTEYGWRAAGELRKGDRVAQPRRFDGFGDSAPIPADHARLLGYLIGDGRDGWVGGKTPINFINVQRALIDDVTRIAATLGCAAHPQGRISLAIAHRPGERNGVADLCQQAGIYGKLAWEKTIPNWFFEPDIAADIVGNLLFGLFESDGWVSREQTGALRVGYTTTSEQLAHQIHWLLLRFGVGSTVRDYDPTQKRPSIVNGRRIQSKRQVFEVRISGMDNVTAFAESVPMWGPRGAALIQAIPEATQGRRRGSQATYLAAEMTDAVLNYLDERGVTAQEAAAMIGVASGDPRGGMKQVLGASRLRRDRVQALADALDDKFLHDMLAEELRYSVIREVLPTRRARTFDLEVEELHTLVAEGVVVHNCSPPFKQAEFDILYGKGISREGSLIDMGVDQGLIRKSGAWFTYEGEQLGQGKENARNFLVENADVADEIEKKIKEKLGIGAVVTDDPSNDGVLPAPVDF
SSB-PriA inh = K. pneumoniae PriA-SSBct interaction inhibition. AlphaScreen SSBct-PriA binding, biotinylated peptide. inhibition, % at 33 µM. hit rate 0.6% among 430,000. AID 1272365; in the data active = inhibition mostly above about 37%, no sharp cut-off; inactive = mostly below about 20%;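 also: plate controls were negative control peptide for no effect and reference peptide for full effect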
PrP 5UTR inh = inhibition of PrP 5' UTR reporter expression; inhibition, % (no concentration beside the values); hit rate 0.35% among 340,000; cell-based PrP 5' UTR mRNA reporter, plate reader; in the data active = inhibition above about 52%; also: 0 = median of the neutral control wells
BJeLR lethal = kills HRASV12-expressing BJeLR cells. inhibition, % (no concentration beside the values). BJeLR (HRASV12) viability, CellTiter-Glo ATP luminescence, 48 h. hit rate 0.17% among 300,000. AID 1554; in the data active = inhibition above about 50%
* hit, by the source's call; i = inactive; . = no result given. This is a sample that favours compounds with a hit; in the whole collection about 1.9% have one here.

SMILES | PrPC surface inh | PfHsp40 yeast | RecA intein inh | SSB-PriA inh | PrP 5UTR inh | BJeLR lethal
COc1cccc(N=Nc2ccc(O)c3ncccc23)c1 | -20 | 1 | -2 | 27 | -2 | 66*
O=C(O)c1ccc(NN=Cc2ccc3ncccc3c2)cc1 | . | . | . | -12 | . | .
Fc1ccc(Nc2nc(N/N=C/c3ccco3)nc(N3CCCCC3)n2)cc1 | 0 | 102* | 2 | . | -11 | 1
CCOCCn1c(=NC(=O)C(C)C)sc2cc(NC(C)=O)ccc21 | . | . | . | 37* | . | .
Cc1cccc(OCCOC(=O)C2CCN(S(=O)(=O)c3cccs3)CC2)c1 | -5 | 102* | -3 | -16 | -6 | -1
CCOc1ccc(NC(=O)c2sc(Nc3ccccc3OC)nc2C)cc1 | . | . | . | 16 | . | .
CCOC(=O)CC(=O)CSc1nc2c(c(C)c1C#N)CCC2 | 1 | 31* | -10 | -19 | -3 | -6
Cc1ccc2c(c1C)-c1c(ccc(C)c1C)C(=O)C2=O | 2 | 171* | . | 2 | -44 | .
O=C(NN=C(Cc1ncc[nH]1)c1ccccc1)c1ccncc1 | . | . | . | 48* | . | .
O=C(COc1ccccc1)Nc1nccs1 | 8 | 57* | 0 | 10 | -128 | 1
COc1ccc(CCNc2nccn(-c3cccc(Cl)c3C)c2=O)cc1OC | . | . | . | 32* | . | .
COC(=O)c1ccc(C(=O)Nc2nnc(-c3ccc4c(c3)CCCC4)o2)cc1 | . | . | . | 38* | . | .
COc1ccc(C)c2sc(N(Cc3cccnc3)C(=O)c3cccc([N+](=O)[O-])c3)nc12 | . | . | . | 2 | . | .
O=C(C1=C(O)C(=O)N(CCCn2ccnc2)C1c1cccc([N+](=O)[O-])c1)c1cccs1 (stereo not drawn) | . | . | . | 10 | . | .
O=C(NNC1=C(C(=O)C(F)(F)F)CCC1)c1ccc(Cl)cc1 | 2 | 3 | 25 | 13 | -19 | 0
CC(=O)Nc1ccc(NC(=O)c2cccc(S(=O)(=O)N(C)C3CCCCC3)c2)cc1 | 6 | 0 | . | -14 | -13 | .
CCSc1ccc(C(=O)Nc2nccs2)cc1 | . | . | . | 64* | . | .
COc1ccc(CC(=O)NCCNC(=O)c2ccc(NC(=O)C3CC3)cc2)cc1OC | . | . | . | -10 | . | .
CCOc1ccc(OCCNC(=O)c2ccc([N+](=O)[O-])cc2Cl)cc1 | . | . | . | -2 | . | .
Oc1ccccc1-c1nnc(SCCN2CCOCC2)n1Cc1ccccc1 | -11 | 249* | 9 | 7 | 4 | 31
COC(=O)C1=CN(c2cccc(C)c2)C=C(C(=O)OC)C1c1cc(OC)c(O)c([N+](=O)[O-])c1 | 2 | 0 | 10 | 53* | -30 | -2
O=C(NCc1ccco1)c1cc2c(OCc3ccccc3)cccc2[nH]1 | . | . | . | -2 | . | .
CCCC(=O)NC(c1ccc(C(C)C)cc1)c1ccc2cccnc2c1O (stereo not drawn) | 19 | -2 | 10 | -4 | 26 | 49
CCOc1ccc(N(C)S(=O)(=O)c2ccsc2-c2nc(-c3cccc(Cl)c3)no2)cc1 | . | . | . | -1 | . | .
FC(F)(F)c1cnc(N2CCN(C(=S)NCc3ccccc3)CC2)c(Cl)c1 | 2 | 77* | 2 | -14 | -24 | -11
SMILES | PrPC surface inh | PfHsp40 yeast | RecA intein inh | SSB-PriA inh | PrP 5UTR inh | BJeLR lethal
Cc1cc(C)c2nc(C)cc(N/N=C/c3ccc(O)cc3)c2c1 | -9 | -1 | -9 | . | -15 | 51*
Cc1nc2c(sc3ccccc32)c(=O)n1CC(=O)Nc1ccc2c(c1)OCCO2 | . | . | . | -13 | . | .
O=S(=O)(c1cccc(C(F)(F)F)c1)N1CCC(CO)(CCCc2ccccc2)CC1 | 2 | 55* | 5 | -23 | -29 | -7
COCCCNC(=O)CSc1nc2cc(S(=O)(=O)N3CCCCC3)ccc2o1 | 6 | 0 | -3 | 46* | -25 | -5
CCOc1cc(/C=N/NC(N)=S)cc(Br)c1OCc1ccccc1C | . | 83* | 6 | . | -36 | 0
CC1CN(S(=O)(=O)c2ccc(C(=O)Nc3ccccc3C#N)cc2)CC(C)O1 (stereo not drawn) | . | . | . | -13 | . | .
Cc1c(C(=O)N2CCc3ccccc32)sc2nc(-c3ccc(F)cc3)cn12 | . | . | . | -13 | . | .
Cc1cc(C)[n+]2c(C)sc(-c3ccccc3)c2n1 | . | . | . | -13 | . | .
CCOc1nn(CC)cc1C(=O)Nc1nnc(SCC)s1 | . | . | . | 2 | . | .
CSc1nc(N)nc(-c2cccs2)c1C#N | 19 | 0 | 1 | -16 | 17 | -5
Fc1cc(-c2ncccn2)c2ncccc2c1 | . | . | . | 30 | . | .
O=C(COc1ccc(Cl)cc1)Nc1ccc(C(=O)NCc2cccnc2)cc1 | . | -1 | 0 | -6 | -13 | 87*
C=CCNC(=O)c1n[nH]c2c1CC(C(C)(C)CC)CC2 (stereo not drawn) | 5 | 96* | . | 2 | -3 | .
COc1cccc(-c2ccc(=O)n(CCCC(=O)Nc3ccccc3SC)n2)c1 | . | . | . | 2 | . | .
Cc1oc2c(c1C(=O)O)C(=O)c1ccccc1C2=O | -17 | -1 | 68* | 6 | -48 | -1
O=C1OCC2=C1C(c1ccc(F)cc1)c1cc3c(cc1N2)OCO3 (stereo not drawn) | 13 | 1 | . | -18 | 50 | .
CCOC(=O)C1CCN(c2ccc(S(=O)(=O)C(F)(F)F)cc2[N+](=O)[O-])CC1 | . | . | . | 35* | . | .
O=C(Nc1cccc(OC(=O)c2ccc(Br)o2)c1)c1ccccc1 | -3 | -2 | 43* | -34 | -23 | -11
O=c1cc(CO)oc(C(Nc2ccccn2)c2ccc(C(F)(F)F)cc2)c1O (stereo not drawn) | 7 | 128* | -7 | -30 | -10 | 17
Cc1ccccc1-n1c(C)cc(/C=C(\C#N)C(=O)NCC2CCCO2)c1C (stereo not drawn) | 2 | 30* | 4 | -15 | 6 | 3
Cc1ccc(S(=O)(=O)N2CCC(C(=O)Nc3ccc4sccc4c3)CC2)cc1 | . | . | . | -5 | . | .
Cc1ccc2c(c1)-c1c(ssc1=S)C(C)(C)N2C(=O)CSC1=NCCS1 | -11 | 1 | 30* | -18 | -6 | -7
COc1ccc(-c2c([C@H]3[C@@H]4C=CCC[C@@]4(C)C(=O)N3Cc3ccccc3)ccc3ccccc23)cc1OC | 0 | 44* | 14 | -11 | -9 | -5
NNC(=O)c1ccc(N2CCc3ccccc32)c([N+](=O)[O-])c1 | -19 | 1 | 4 | 25 | -15 | -9
CCC(=O)N1CCc2ccc(NC(=O)c3c(F)cccc3F)cc2C1 | . | . | . | 5 | . | .
SMILES | PrPC surface inh | PfHsp40 yeast | RecA intein inh | SSB-PriA inh | PrP 5UTR inh | BJeLR lethal
COc1cccc2cc(C(=O)NCCn3ccnc3-c3cccnc3)oc12 | . | . | . | -19 | . | .
O=C(O)c1ccccc1NC(=S)NC(=O)c1sc2ccccc2c1Cl | 26* | 0 | -4 | -9 | -20 | .
C=C(C)C(=O)Nc1cccc(C2=NOC3(C2)C[C@@H](C(N)=O)N(C(=O)c2cc([N+](=O)[O-])cc([N+](=O)[O-])c2)C3)c1 (stereo partly drawn) | -43 | -1 | -6 | 9 | -9 | 7
O=C(Oc1c(CN2CCOCC2)cc(Cl)c2cccnc12)c1ccccc1 | -7 | -1 | 1 | 3 | 1 | 18
COc1cccc2c1C(=N)c1c(O)c3c(c(O)c1C2=O)CC(O)(C(C)=O)CC3OC1CC(N)C(O)C(C)O1 (stereo not drawn) | . | -3 | . | 85* | 22 | .
O=c1c2cc(-c3ccccc3)sc2nc2n1N=C(c1ccccc1)CS2 | -3 | -1 | -2 | 4 | -176 | -3
